Outcome and AC50 data for 5 compounds are collected here from PubChem BioAssay (EPA / NIEHS).

In assay [1] the target is Paired box protein Pax-6 (Homo sapiens) (UniProt P26367). Description: ATG_Pax6_CIS: Attagene CIS-FACTORIAL HepG2 Assay for human Paired Box 6 (PAX6) (AID 2282956). The settings on record: HepG2 CIS-FACTORIAL PAX6 reporter transcription, RNA readout; actives raise or lower the signal. In outline:
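Transient MRTU transfection of HepG2 → compound exposure 24 h → TriZol RNA, oligo(dT) RT → PCR, 6-FAM primer extension, HpaI cut → capillary electrophoresis; activity fitted both directions against DMSO.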

Assay [2] is described as follows: ATG_PXRE_CIS: Attagene CIS-FACTORIAL HepG2 Assay for human Pregnane X Receptor Element (PXRE) (AID 2282957). The conditions noted are these: HepG2 Attagene CIS-FACTORIAL PXRE reporter, mRNA; actives raise or lower the signal. The method, boiled down: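 Transiently transfected HepG2 cells were dosed and incubated for 24 h. RNA was then isolated, DNase-treated, reverse-transcribed and reporter sequences amplified. Labeled, HpaI-digested fragments were quantified by capillary electrophoresis against DMSO.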

The nature of assay [3]: ATG_PPRE_CIS: Attagene CIS-FACTORIAL HepG2 Assay for human Peroxisome Proliferator-activated Response Element (PPRE) (AID 2282958). The conditions noted are these: HepG2 PPRE cis-element reporter, Attagene transcription factor profiling; actives raise or lower the signal. In outline:
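Read-out: fluorescent reporter mRNA fragments resolved by capillary electrophoresis after RT-PCR. HepG2 cells carried transiently transfected PPRE-driven cis reporter constructs and were dosed for 24 h; gain or loss of signal fitted relative to DMSO.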

Assay [4] in a line: ATG_RORE_CIS: Attagene CIS-FACTORIAL HepG2 Assay for human RAR-related Orphan Receptor Element (RORE) (AID 2282959). The settings on record: HepG2 Attagene cis-factorial RORE reporter, mRNA; actives raise or lower the signal. In outline:
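Readout: fluorescent reporter mRNA by RT-PCR plus capillary electrophoresis, 24 h after dosing transfected HepG2 cells. Endogenous transcription factor activity on a cis promoter element is measured. Gain or loss of signal fitted against DMSO.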

A short description of assay [5]: ATG_Sox_CIS: Attagene CIS-FACTORIAL HepG2 Assay for human SRY-box transcription factor (SOX) (AID 2282960). The settings on record: HepG2 Attagene cis-factorial SOX reporter, mRNA; actives raise or lower the signal. The method, boiled down: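 Read-out: fluorescent RT-PCR products of SOX1-linked reporter transcripts resolved by capillary electrophoresis, fitted bidirectionally against DMSO. Transiently transfected HepG2 cells, 24 h after chemical exposure, endogenous transcription factor activity.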

For assay [6], the target named is Transcription factor Sp1 (Homo sapiens) (UniProt P08047). Description: ATG_Sp1_CIS: Attagene CIS-FACTORIAL HepG2 Assay for human Specificity Protein 1 (Sp1) (AID 2282961). The settings on record: HepG2 Sp1 cis-reporter transcription, actives raise or lower the signal. The method, boiled down:
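Read-out: fluorescence of 6-FAM-labeled, HpaI-digested RT-PCR products separated by capillary electrophoresis. HepG2 cells carried transfected cis-element reporter units and were exposed to chemicals for 24 h; gain or loss of signal fitted relative to DMSO.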

Assay [7] is described as follows: ATG_SREBP_CIS: Attagene CIS-FACTORIAL HepG2 Assay for human Sterol Regulatory Element Binding (SREBP) (AID 2282962). The settings on record: HepG2 Attagene cis-factorial SREBP reporter, mRNA; actives raise or lower the signal. The method, boiled down:
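Transfected HepG2 (cis-regulated reporter library, endogenous TFs) → compound 24 h → total RNA → oligo(dT) RT → reporter-specific PCR → FAM primer extension, HpaI cut → CE fluorescence. Fit bidirectional vs DMSO.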

Assay [8] addresses Signal transducer and activator of transcription 3 (Homo sapiens) (UniProt P40763). The experiment in a line: ATG_STAT3_CIS: Attagene CIS-FACTORIAL HepG2 Assay for human Signal Transducer and Activator of Transcription 3 (STAT3) (AID 2282963). The settings on record: HepG2, Attagene cis-factorial STAT3 reporter transcription; actives raise or lower the signal. The method, boiled down:
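After a 24 h compound incubation, total RNA from MRTU-transfected HepG2 cells was converted to cDNA and reporter sequences PCR-amplified, labelled and profiled by capillary electrophoresis. Gain and loss of signal were referenced to DMSO.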

A short description of assay [9]: ATG_TA_CIS: Attagene CIS-FACTORIAL HepG2 Assay for human TA Basal Promoter (AID 2282964). The conditions noted are these: HepG2 Attagene CIS-factorial TA basal promoter reporter; actives raise or lower the signal. The method, boiled down: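 Fluorescence from labelled RT-PCR reporter fragments, separated by capillary electrophoresis, gives the signal. Cells: HepG2 transiently carrying multiple reporter units, 24 h chemical dosing. Gain or loss relative to DMSO.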

The nature of assay [10]: ATG_TCF_b_cat_CIS: Attagene CIS-FACTORIAL HepG2 Assay for human T-Cell-Factor with beta-catenin (TCF/b-cat) (AID 2282965). The conditions noted are these: HepG2 TCF/beta-catenin cis-reporter transcription, actives raise or lower the signal. The method, boiled down: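 Measured: reporter mRNA in HepG2 transiently transfected with cis-promoter reporter units, 24 h after chemical addition. Fitting was bidirectional, DMSO as negative control.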

A short description of assay [11]: ATG_TGFb_CIS: Attagene CIS-FACTORIAL HepG2 Assay for human Transforming Growth Factor (TGF) (AID 2282967). The conditions noted are these: HepG2 Attagene CIS TGFb reporter, mRNA transcription; actives raise or lower the signal. The method, boiled down:
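Bidirectional fitting relative to DMSO gave the endpoint. Underlying data: reporter mRNA from HepG2 cells carrying transiently transfected cis-regulated reporter constructs, harvested 24 h after dosing and analyzed by RT-PCR and capillary electrophoresis.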

Assay [12] in a line: ATG_VDRE_CIS: Attagene CIS-FACTORIAL HepG2 Assay for human Vitamin D Receptor Element (VDRE) (AID 2282968). The conditions noted are these: HepG2 VDRE cis-reporter transcription, actives raise or lower the signal. The method, boiled down:
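In transiently transfected HepG2 liver cells, gain or loss of reporter mRNA after 24 h exposure is scored relative to DMSO, using fluorescence detection by capillary electrophoresis of RT-PCR products.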

Assay [13] addresses X-box-binding protein 1 (Homo sapiens) (UniProt P17861). The experiment in a line: ATG_Xbp1_CIS: Attagene CIS-FACTORIAL HepG2 Assay for human X-box Binding Protein 1 (XBP1) (AID 2282972). The settings on record: HepG2 XBP1 cis-element reporter, Attagene multiplex; actives raise or lower the signal. The method, boiled down:
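HepG2, transient MRTU transfection (cis-promoter driven), 24 h compound exposure. Total RNA → oligo(dT) RT → PCR → 6-FAM labeling → HpaI cut → CE. Bidirectional fit vs DMSO.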

The nature of assay [14]: ATG_GAL4_TRANS: Attagene TRANS-FACTORIAL HepG2 Assay for GAL4 (Internal Marker) (AID 2282976; active means hit-call score of the fitted dose curve at least 0.9, where 1 is the maximum). The conditions noted are these: HepG2 Attagene TRANS GAL4 internal marker reporter. The method, boiled down: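 Fluorescence from capillary electrophoresis of labelled RT-PCR products quantifies reporter mRNA induction after 24 h dosing of HepG2 cells carrying transfected GAL4-UAS reporter transcription units. Vehicle DMSO serves as baseline.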

The target of assay [15] is Nuclear receptor subfamily 1 group I member 3 (Homo sapiens) (UniProt Q14994). The experiment in a line: ATG_CAR_TRANS: Attagene TRANS-FACTORIAL HepG2 Assay for human Constitutive Androstane Receptor (CAR) (AID 2282969; active means hit-call score of the fitted dose curve at least 0.9, where 1 is the maximum;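 further: activators raise reporter mRNA above DMSO so AC50 marks induction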). The settings on record: HepG2 Attagene TRANS-FACTORIAL CAR reporter. The method, boiled down:
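Readout is reporter mRNA induction, quantified by fluorescent primer extension and capillary electrophoresis after RT-PCR. Cells were HepG2 transiently carrying chimeric NR-Gal4 constructs with GAL4-UAS reporters, treated for 24 h; activity scored upward from DMSO.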

The target in assay [16] is Estrogen receptor (Homo sapiens) (UniProt P03372). The experiment in a line: ATG_ERa_TRANS: Attagene TRANS-FACTORIAL HepG2 Assay for human Estrogen Receptor alpha (ERa) (AID 2282970; active means hit-call score of the fitted dose curve at least 0.9, where 1 is the maximum). The conditions noted are these: HepG2 Attagene TRANS ERa GAL4 reporter, mRNA. In outline: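 Transactivation via ERa-Gal4 chimera in HepG2; 24 hour incubation; reporter mRNA detected by fluorescence RT-PCR and capillary electrophoresis.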

Assay [17] in a line: ATG_M_19_TRANS: Attagene TRANS-FACTORIAL HepG2 Assay for M19 Transcription Factor (Internal Marker) (AID 2282974; active means hit-call score of the fitted dose curve at least 0.9, where 1 is the maximum). The conditions noted are these: HepG2 Attagene TRANS-FACTORIAL M19 internal marker reporter. The method, boiled down:
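24 h chemical exposure of transiently transfected HepG2 (MRTU library). RNA → oligo(dT) RT → PCR → 6-FAM labelling → HpaI cut → CE fluorescence. Positive-direction fit vs DMSO baseline; background internal-marker readout.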

Assay [18] can be described thus: ATG_TAL_CIS: Attagene CIS-FACTORIAL HepG2 Assay for human TAL Basal Promoter (AID 2282966).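 Further: background control endpoint measuring basal TAL promoter reporter mRNA not a specific factor.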 The conditions noted are these: HepG2 Attagene cis-factorial TAL promoter reporter; actives raise or lower the signal. In outline: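 Readout: reporter mRNA, fluorescence by CE. System: HepG2, transient multi-reporter transfection, endogenous TF activity. Exposure: 24 h. Analysis: bidirectional, DMSO-normalized; background control.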

Results filed as inconclusive are left out. Activity calls are given as the source filed them. How the source made its calls, unless noted: active means hit-call score of the fitted dose curve at least 0.9, where 1 is the maximum; inactive means score below 0.9.

Chain of Paired box protein Pax-6 (Homo sapiens) (P26367 whole entry, looked up): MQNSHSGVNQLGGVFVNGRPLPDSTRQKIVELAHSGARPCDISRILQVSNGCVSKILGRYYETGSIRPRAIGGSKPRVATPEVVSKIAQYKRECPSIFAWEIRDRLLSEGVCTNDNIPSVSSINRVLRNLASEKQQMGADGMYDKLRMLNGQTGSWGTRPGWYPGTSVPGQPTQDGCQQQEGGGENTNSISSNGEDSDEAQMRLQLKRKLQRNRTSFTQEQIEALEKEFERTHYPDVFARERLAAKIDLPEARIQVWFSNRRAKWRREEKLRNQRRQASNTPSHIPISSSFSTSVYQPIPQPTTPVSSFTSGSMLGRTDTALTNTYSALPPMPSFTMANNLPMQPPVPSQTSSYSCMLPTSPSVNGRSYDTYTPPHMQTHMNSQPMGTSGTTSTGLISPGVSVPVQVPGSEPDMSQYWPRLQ
Chain of Transcription factor Sp1 (Homo sapiens) (P08047 whole entry, looked up): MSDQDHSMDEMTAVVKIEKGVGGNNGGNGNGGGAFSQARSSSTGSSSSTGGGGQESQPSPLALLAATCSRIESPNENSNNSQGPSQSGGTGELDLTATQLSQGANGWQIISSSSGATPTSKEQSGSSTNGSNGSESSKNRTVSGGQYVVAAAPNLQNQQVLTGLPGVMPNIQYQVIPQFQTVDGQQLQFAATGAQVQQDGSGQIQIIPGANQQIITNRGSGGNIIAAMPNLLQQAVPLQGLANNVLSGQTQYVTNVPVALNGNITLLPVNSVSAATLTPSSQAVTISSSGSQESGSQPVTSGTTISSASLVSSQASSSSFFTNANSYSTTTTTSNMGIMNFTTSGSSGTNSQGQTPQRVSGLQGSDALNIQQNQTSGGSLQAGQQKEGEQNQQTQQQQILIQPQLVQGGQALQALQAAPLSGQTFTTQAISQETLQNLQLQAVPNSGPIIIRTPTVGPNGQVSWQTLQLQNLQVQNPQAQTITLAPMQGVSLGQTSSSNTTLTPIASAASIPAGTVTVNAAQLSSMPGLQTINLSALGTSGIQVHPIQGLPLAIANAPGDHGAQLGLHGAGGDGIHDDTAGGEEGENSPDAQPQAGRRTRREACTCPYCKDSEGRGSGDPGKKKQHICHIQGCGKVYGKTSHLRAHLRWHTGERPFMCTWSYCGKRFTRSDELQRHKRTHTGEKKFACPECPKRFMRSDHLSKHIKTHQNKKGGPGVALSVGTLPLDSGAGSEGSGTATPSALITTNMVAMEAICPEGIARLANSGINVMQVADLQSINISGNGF
Chain of X-box-binding protein 1 (Homo sapiens) (P17861 whole entry, looked up): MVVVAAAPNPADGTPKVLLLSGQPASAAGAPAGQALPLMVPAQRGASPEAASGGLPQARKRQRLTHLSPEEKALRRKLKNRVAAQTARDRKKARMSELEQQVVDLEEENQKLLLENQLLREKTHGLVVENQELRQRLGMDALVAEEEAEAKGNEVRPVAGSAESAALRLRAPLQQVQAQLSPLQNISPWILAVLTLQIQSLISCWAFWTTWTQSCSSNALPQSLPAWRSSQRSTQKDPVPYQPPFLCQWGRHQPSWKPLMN
Chain of Estrogen receptor (Homo sapiens) (P03372 whole entry, looked up, the tested form may be a part): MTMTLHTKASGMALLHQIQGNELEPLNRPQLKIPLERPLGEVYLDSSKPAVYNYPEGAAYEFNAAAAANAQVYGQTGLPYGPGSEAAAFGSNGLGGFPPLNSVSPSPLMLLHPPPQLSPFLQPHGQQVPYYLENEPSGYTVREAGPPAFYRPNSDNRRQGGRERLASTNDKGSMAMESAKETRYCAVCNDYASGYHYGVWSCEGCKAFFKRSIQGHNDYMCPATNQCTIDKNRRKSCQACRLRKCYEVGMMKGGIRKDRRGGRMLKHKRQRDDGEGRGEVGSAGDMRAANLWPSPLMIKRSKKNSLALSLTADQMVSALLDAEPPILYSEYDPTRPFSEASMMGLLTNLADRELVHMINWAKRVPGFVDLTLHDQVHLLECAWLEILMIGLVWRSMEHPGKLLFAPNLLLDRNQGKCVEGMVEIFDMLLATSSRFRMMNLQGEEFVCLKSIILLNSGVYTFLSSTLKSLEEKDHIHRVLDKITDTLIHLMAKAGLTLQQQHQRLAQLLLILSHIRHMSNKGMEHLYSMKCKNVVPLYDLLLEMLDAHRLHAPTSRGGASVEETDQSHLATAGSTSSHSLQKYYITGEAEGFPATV
Chain of Signal transducer and activator of transcription 3 (Homo sapiens) (P40763 whole entry, looked up): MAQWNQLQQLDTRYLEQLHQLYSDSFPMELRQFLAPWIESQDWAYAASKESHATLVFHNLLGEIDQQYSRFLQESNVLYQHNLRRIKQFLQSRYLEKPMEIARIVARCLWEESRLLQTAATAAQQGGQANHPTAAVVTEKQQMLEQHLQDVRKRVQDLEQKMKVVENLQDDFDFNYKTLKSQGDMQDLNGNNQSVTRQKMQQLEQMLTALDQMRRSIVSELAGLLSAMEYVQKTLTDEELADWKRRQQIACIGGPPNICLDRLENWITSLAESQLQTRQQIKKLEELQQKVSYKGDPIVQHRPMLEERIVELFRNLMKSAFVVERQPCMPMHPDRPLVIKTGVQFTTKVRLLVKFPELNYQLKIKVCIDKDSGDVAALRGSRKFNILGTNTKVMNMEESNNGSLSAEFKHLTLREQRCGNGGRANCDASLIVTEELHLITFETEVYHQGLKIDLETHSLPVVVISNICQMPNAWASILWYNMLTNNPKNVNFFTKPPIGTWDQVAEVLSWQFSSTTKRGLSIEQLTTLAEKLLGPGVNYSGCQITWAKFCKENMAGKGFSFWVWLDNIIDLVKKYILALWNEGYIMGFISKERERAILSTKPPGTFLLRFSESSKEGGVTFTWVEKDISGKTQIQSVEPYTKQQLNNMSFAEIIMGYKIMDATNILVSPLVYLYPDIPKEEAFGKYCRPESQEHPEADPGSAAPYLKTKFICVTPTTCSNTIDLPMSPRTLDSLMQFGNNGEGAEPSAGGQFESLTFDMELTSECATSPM
Chain of Nuclear receptor subfamily 1 group I member 3 (Homo sapiens) (Q14994 whole entry, looked up, the tested form may be a part): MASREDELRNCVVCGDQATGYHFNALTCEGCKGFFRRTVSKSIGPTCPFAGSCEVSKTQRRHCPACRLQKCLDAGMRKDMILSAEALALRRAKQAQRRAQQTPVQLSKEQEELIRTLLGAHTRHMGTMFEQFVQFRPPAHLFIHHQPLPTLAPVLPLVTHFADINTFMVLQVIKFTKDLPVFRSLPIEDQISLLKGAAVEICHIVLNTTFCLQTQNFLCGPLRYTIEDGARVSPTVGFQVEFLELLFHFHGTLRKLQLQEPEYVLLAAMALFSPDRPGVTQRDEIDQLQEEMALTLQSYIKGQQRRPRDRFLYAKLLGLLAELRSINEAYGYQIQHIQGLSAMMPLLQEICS

Turning to `COC(F)(F)C(F)(C(F)(F)F)C(F)(F)F`, the compound was classed as inactive in [1], in assay [2], in assay [3], in assay [4], in assay [5] and in [6]. Moreover, the compound was called inactive in assay [7], in assay [8], in assay [9], in [10], in assay [11] and in [12]. For the same compound, the compound was called inactive in assay [13] and in [14].
`CCCCCCCCCCCCCOP(=O)(O)O`: the outcome in assay [1], in assay [3], in assay [4], in assay [5], in [6] and in assay [7] was inactive. The outcome in assay [8], in [9], in assay [10], in assay [12], in assay [15] and in [16] was inactive. Moreover, the result in [17] was inactive. In addition, in [2], the half-maximal activity concentration (AC50) was 7.54 µM (active).
For `CC(=O)c1ccc[nH]1`, the compound was called inactive in assay [1], in assay [2], in assay [3], in [4], in [5] and in assay [6]. Also, the result in assay [7], in assay [9], in [10], in assay [18], in [11] and in [16] was inactive. The compound was classed as inactive in assay [13], in [17] and in [14].
Turning to `CC(=O)c1ccc2c(c1)CCCC2`, the result in assay [1], in assay [3], in assay [4], in assay [5], in [6] and in [7] was inactive. Moreover, the call in assay [9], in assay [10], in assay [18], in assay [11], in [12] and in assay [16] was inactive. The call in assay [13] and in assay [17] was inactive. Moreover, the AC50 in assay [2] is 26.4 µM (active).
For the compound `Clc1nc2ccccc2s1`, the compound was called inactive in [1], in assay [2], in [3], in assay [4], in [5] and in assay [6]. Moreover, the compound was called inactive in [7], in [9], in assay [10], in [18], in [11] and in assay [12]. Also, the call in assay [13] and in [14] was inactive.
